Assay outcomes from PubChem.
cardiac RTF act – cardiac RTF calcium sensitization; P19429+P45379; IANBD-labeled TnC RTF fluorescence at EC20 calcium; 0% EC20 calcium, 100% full calcium; activation, % at 7.2 µM; actives 0.24% (n = 340,000); AID 493008;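 active = activation above the mean over all tested compounds plus 3 SD, cut at about 30% in these data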;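 note: rise in fluorescence read as greater calcium sensitivity of cardiac thin filaments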
E coli Lon inh – E. coli protease La inhibition | actives 0.42% (n = 360,000) | inhibition, % at 7.94 µM | AID 602123 | purified E. coli Lon protease, fluorescence polarization; in the data active = inhibition above about 13%, passing the limit was not always enough
Keap1 Nrf2 FP – Keap1-Nrf2 (human) interaction inhibition; Q14145; Keap1 Kelch-Nrf2 peptide fluorescence polarization, 1536-well; inhibition, % at 9.4 µM; actives 0.15% (n = 340,000); AID 504523; in the data active = inhibition above about 12%;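 note: human Keap1 Kelch domain with fluorescein labeled Nrf2 9mer peptide probe; higher means more block of Keap1 binding to Nrf2 peptide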
Target sequence (Q14145 whole entry, looked up, the tested form may be a part): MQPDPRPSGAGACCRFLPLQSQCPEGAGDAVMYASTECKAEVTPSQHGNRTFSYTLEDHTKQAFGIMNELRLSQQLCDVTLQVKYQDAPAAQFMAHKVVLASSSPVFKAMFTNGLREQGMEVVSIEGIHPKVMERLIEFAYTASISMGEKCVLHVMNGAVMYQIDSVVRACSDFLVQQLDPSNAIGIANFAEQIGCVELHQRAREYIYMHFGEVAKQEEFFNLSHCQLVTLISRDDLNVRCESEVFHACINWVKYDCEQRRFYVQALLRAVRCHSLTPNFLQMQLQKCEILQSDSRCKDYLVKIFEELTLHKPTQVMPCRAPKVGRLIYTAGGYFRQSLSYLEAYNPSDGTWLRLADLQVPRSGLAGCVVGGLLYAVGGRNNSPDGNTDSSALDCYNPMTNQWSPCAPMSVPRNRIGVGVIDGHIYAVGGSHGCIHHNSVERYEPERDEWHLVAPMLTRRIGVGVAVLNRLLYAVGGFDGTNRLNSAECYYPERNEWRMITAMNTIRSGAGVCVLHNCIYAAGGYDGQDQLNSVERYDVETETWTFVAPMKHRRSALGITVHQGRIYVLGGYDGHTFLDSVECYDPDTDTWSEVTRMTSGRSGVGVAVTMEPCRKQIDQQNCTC
Cardiac RTF inh – cardiac RTF calcium desensitization; P19429+P45379; IANBD-labeled cardiac RTF, Ca2+ fluorescence; inhibition, % at 7.15 µM; actives 0.12% (n = 340,000); AID 493244;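 active = inhibition above the mean inhibition of all tested compounds plus 3 SD, cut at about 17% in these data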;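 note: assay run at fixed EC70 calcium of 1.6 mM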
C-LANA FP – blocks KSHV LANA C-terminal domain binding to DNA | MBP-C-LANA/FAM-LBS DNA binding, fluorescence polarization | inhibition, % at 9 µM | actives 0.078% (n = 340,000) | AID 504423;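 active = highest replicate inhibition at or above 60% at 9 µM, even if other replicates fall short; inactive = all replicates below 60% inhibition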
RTF Ca inh conf – confirmation of inhibitors of cardiac thin filament calcium sensitivity. AID 504635. inhibition, % at 7.15 µM. actives 8% (n = 360). reconstituted cardiac thin filaments, calcium sensitivity fluorescence. shares compounds with Cardiac RTF inh; in the data active = inhibition above about 18%
Hits are given with their value; . = inactive; / = not tested or not shown; ! = repeats disagree. Most compounds without a hit are left out; they make up all but 0.82% or so of the library.

SMILES | cardiac RTF act | E coli Lon inh | Keap1 Nrf2 FP | Cardiac RTF inh | C-LANA FP | others
Cc1cccc(CN(C)C)c1OC(=O)N(C)C | . | . | . | 34 | . | RTF Ca inh conf=.
COC(=O)C1=C(c2ccc3ccccc3c2)C[C@@H]2CC[C@H]1N2C(=O)NCc1ccco1 | . | . | . | . | .
Cc1nc2cc([N+](=O)[O-])ccc2c(=O)n1-c1cccc(Br)c1 | . | . | . | . | .
Oc1ccc2c3c1O[C@H]1c4oc5ccccc5c4C[C@@]4(O)[C@@H](C2)N(CC2CC2)CC[C@]314 | . | . | . | 27 | . | RTF Ca inh conf=.
CCOc1ccc(N2C(=O)NC(=O)/C(=C\c3ccc(N4CCCCC4)o3)C2=O)cc1 | 112 | . | . | . | .
Oc1ccc2c3c1O[C@H]1c4[nH]c5ccccc5c4C[C@@]4(O)[C@@H](C2)N(CC2CC2)CC[C@]314 | . | . | . | . | .
CC1(C)OC(c2ccccc2)=C/C(=C/C=C2C(=O)NC(=O)NC2=O)O1 | 110 | . | . | . | .
O=C1C(=O)N(c2ccccc2)P(=O)(N(CCCl)CCCl)N1c1ccccc1 | . | . | . | . | .
CN1CCN(c2ccc(/C=C3\C(=O)NC(=S)N(c4cccc(Br)c4)C3=O)o2)CC1 | 97 | . | . | . | .
COc1cc(OC)c(OC)cc1CN1CCN(C(=O)Cc2ccccc2)CC1 | . | . | . | . | .
C/C=C1\NC(=O)[C@@H](NC(=O)[C@H](CCc2ccc(O)cc2)NC(=O)[C@H](C)NC(=O)[C@H](O)CO)[C@@H](C)OC(=O)[C@H](C(C)C)NC(=O)[C@H](Cc2ccc(O)cc2)N(C)C(=O)[C@H](Cc2ccccc2)N2C(=O)C(CC[C@H]2O)NC1=O (stereo partly specified) | . | . | . | . | .
Cc1ccc(/C=C2\C(=O)NC(=S)N(c3cccc(F)c3)C2=O)o1 | . | . | . | . | .
C=CCn1cc(C=C2C(=O)NC(=O)NC2=O)c2ccccc21 | . | . | . | . | .
O=Cc1c(C(=O)O)n(Cc2ccccc2F)c2ccccc12 | . | . | . | . | .
CCN(CC)c1ccc(/C=N/c2sc3c(c2C#N)C2CCN3CC2)c(O)c1 | 146 | . | . | . | .
N#Cc1ccc(NC(=O)CN2C(=O)NC3(CCCCCCC3)C2=O)cc1Cl | . | . | . | . | .
Cc1ccsc1/C=C1\C(=O)NC(=S)N(C)C1=O | . | . | . | . | .
O=C1NC(=O)C(=Cc2cn(CCOc3ccc4c(c3)OCO4)c3ccccc23)C(=O)N1 | 159 | . | . | . | .
Cc1ccc(OCCOc2cccc(C=C3C(=O)NC(=O)NC3=O)c2)c(C)c1 | . | . | . | . | .
CN1C(=O)/C(=C/C=C/c2ccco2)C(=O)NC1=S | . | . | . | . | 60
CN1C(=O)/C(=C/c2ccc(N3CCCCCC3)o2)C(=O)NC1=S | 86 | . | . | . | .
C=CCN1C(=O)/C(=C\c2ccc(N3CCOCC3)o2)C(=O)NC1=S | 49 | . | . | . | .
C#C[C@]1(O)CC[C@H]2[C@@H]3CCC4=Cc5nc6nc7ccccc7n6cc5C[C@]4(C)[C@H]3CC[C@@]21C | 38 | . | . | . | .
COc1ccc(-c2nn(CCC#N)cc2C(=O)Nc2cccc([N+](=O)[O-])c2)cc1OC | . | . | . | . | .
Cc1nc2ccccc2c(=O)n1-c1cc(F)ccc1F | . | . | . | 28 | . | RTF Ca inh conf=.
SMILES | cardiac RTF act | E coli Lon inh | Keap1 Nrf2 FP | Cardiac RTF inh | C-LANA FP | others
O=C1C=C2C=C[C@@H]3CC2(O1)[C@H]1CCCCN31 | . | . | . | . | .
CC12CC3CC(C)(C1)CC(N)(C3)C2 | . | . | . | 17! | . | RTF Ca inh conf=.
C[N+](C)(C)CC1CCCC1=O (stereo unspecified) | . | . | . | . | .
COC(=O)C1(F)C(=O)NC(=O)NC1O (stereo unspecified) | / | . | / | / | /
CCn1nc(-c2ccccc2)nc2c(=O)n(C)c(=O)nc1-2 | . | 83 | . | . | .
CCN1C(=O)C(=Cc2ccc(N3CCOCC3)o2)C(=O)N(CC)C1=S | 33 | . | . | . | .
CN1C(=O)/C(=C\c2ccc(N3CCCCC3)o2)C(=O)NC1=S | 55 | . | . | . | .
O=C1NC(=S)N(c2ccc(F)cc2)C(=O)/C1=C\c1ccoc1 | . | . | . | 27 | 88
Cc1nc2c(=O)n(C)c(=O)nc-2n(C)n1 | . | . | . | . | .
C#CC1(O)CCC2C3CCC4=C/C(=N/OCC(=O)NCC(=O)NC(C(=O)O)C(C)C)CC[C@]4(C)C3CC[C@@]21C (stereo partly specified) | . | . | . | . | .
CC(C)(C)c1o[nH]c(=O)c1CC(N)C(=O)O (stereo unspecified) | . | . | . | 21 | . | RTF Ca inh conf=.
Cc1ccc(C)c(Cn2c(C(=O)O)c(C=O)c3ccccc32)c1 | 86 | . | . | . | .
O=C1NC(=O)N(c2ccc3c(c2)OCO3)C(=O)/C1=C/c1ccc(N2CCCC2)o1 | 58 | . | . | . | .
O=C(O)c1cccc(NC(=O)N2C[C@H]3C[C@@H](C2)c2cccc(=O)n2C3)c1 | . | . | . | . | .
COc1ccc(/C=C2\C(=O)NC(=S)N(C)C2=O)cc1C | . | . | 47 | . | .
CN(C)C1C(=O)C(C(N)=O)=C(O)C2(O)C(=O)C3=C(O)c4c(O)cccc4C(C)(O)C3C(O)C12 (stereo unspecified) | . | . | . | 30 | . | RTF Ca inh conf=.
CC(C)C[C@H]1C(=O)N2CCC[C@H]2[C@]2(O)O[C@](NC(=O)[C@@H]3C=C4c5cccc6[nH]cc(c56)C[C@H]4N(C)C3)(C(C)C)C(=O)N12 | 67 | . | 34 | . | 67
COC(=O)C1=C(c2ccc(F)cc2F)C[C@@H]2CC[C@H]1N2C(=O)NCc1ccc(C(F)(F)F)cc1 | . | . | . | . | .
COc1ccc(-n2c(O)c(C(C)=NCc3ccc4c(c3)OCO4)c(=O)[nH]c2=O)cc1 | . | . | . | . | .
O=C1NC(=O)C(=Cc2ccc(Sc3ccccc3)o2)C(=O)N1 | . | . | . | . | .
C[N+]12CCC(CC1)C(=C(c1ccccc1)c1ccccc1)C2 | . | . | . | 19 | . | RTF Ca inh conf=.
O=C1NC(=O)N(c2ccccc2)C(=O)/C1=C/C=C/c1ccco1 | . | . | . | . | .
CCN(CC)c1ccc(N=Cc2c(O)n(Cc3ccco3)c(=O)[nH]c2=O)cc1 | 79 | . | . | . | .
Cc1nc2ccccc2c(=O)n1-c1ccc(F)cc1F | . | . | . | . | .
CC[C@H](C)/C=C(C)/C=C/C1=CC2=C(Cl)C(=O)[C@@](C)(OC(C)=O)C(=O)C2=CO1 | . | / | . | 42 | .
O=C1NCN(c2ccccc2)C12CCN(C(c1ccccc1)c1nnnn1Cc1ccccc1)CC2 (stereo unspecified) | / | . | / | / | /
O=C1NC(=O)N(c2ccc3c(c2)OCO3)C(=O)/C1=C/c1cccs1 | . | . | . | . | .
